Laboratory results published in PubChem BioAssay (NCATS).
Records with an inconclusive call do not appear. Activity calls are given as the source filed them. Calls come from the whole dose curve; as a rule, active = well fitted cell-killing curve with a large enough effect; inconclusive = small, poorly fitted or top-dose-only effect; inactive = flat fitted curve, though single readings scatter.

Assay: Cellular viability qHTS for adrenocortical cancer (ACC) cell line NCI-H295R (AID 1963990); note: nearly all actives have a fitted effect of over 60% in size
Details: CellTiter-Glo ATP luminescence, 48 h; series mostly up to 46.1 µM
Procedure, shortened: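 Readout: CellTiter-Glo luminescence, 20 min RT. Exposure: 48 h, 37C/5% CO2. Cells: NCI-H295R, ITS-DMEM serum-free. Range: up to 46 uM. Analysis: 4PL fit, IC50 plus efficacy.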
Potency is the fitted concentration of half-maximal effect.

Question: With `CCn1c(=O)c2c(nc(/C=C/c3ccc(OC)c(OC)c3)n2C)n(CC)c1=O` as the compound, how does the Potency read?
Answer: inactive

Question: Which Potency does the source give for `Cc1ccc(NC(=O)c2ccc(CN3CCN(C)CC3)cc2)cc1Nc1nccc(-c2cccnc2)n1` here?
Answer: 25.1 µM (active)

Question: Which Potency does the source give for `Nc1ccc2c(c1)CN1C(=O)c3ccccc3C1=N2` here?
Answer: inactive

Question: Which Potency does the source give for `O=C1Nc2ccccc2C1(c1ccc(O)cc1)c1ccc(O)cc1` here?
Answer: inactive

Question: With `c1ccc(OCc2ccc(CCCN3CCOCC3)cc2)cc1` as the compound, how does the Potency read?
Answer: inactive

Question: With `Cc1cc(O)c2ccccc2c1O` as the compound, how does the Potency read?
Answer: 20.6 µM (active)

Question: Which Potency does the source give for `O=C1NCN(c2ccccc2)C12CCN(CCCC(c1ccc(F)cc1)c1ccc(F)cc1)CC2` here?
Answer: 3.26 µM (active)

Question: For `C=CCN(/C=C1\C(=O)O[C@@H](COC)[C@]2(C)C1=C(O)C(=O)C1=C2[C@@H](OC(C)=O)C[C@]2(C)C(=O)CC[C@H]12)CC=C`, which Potency is on record?
Answer: 28.2 µM (active)

Question: With `O=C(C1CCCCC1)N1CC(=O)N2CCCc3ccccc3C2C1` (stereo unspecified) as the compound, how does the Potency read?
Answer: 29.1 µM (active)

Question: With `OCCOCCN1CCN(C(c2ccccc2)c2ccc(Cl)cc2)CC1` (stereo unspecified) as the compound, how does the Potency read?
Answer: inactive

Question: Which Potency does the source give for `NC(=O)n1c(O)c(C(=O)c2cccs2)c2cc(Cl)ccc21` here?
Answer: 9.2 µM (active)

Question: For `O=C(CCCN1CCC(O)(c2ccc(Br)cc2)CC1)c1ccc(F)cc1`, which Potency is on record?
Answer: inactive

Question: With `O=C(NO)c1cnc(NC2(c3cccc(F)c3)CCCCC2)nc1` as the compound, how does the Potency read?
Answer: 3.16 µM (active)

Question: Which Potency does the source give for `CC/C(=C(/c1ccc(O)cc1)c1ccc(OCCNC)cc1)c1ccccc1` here?
Answer: inactive

Question: Which Potency does the source give for `NC1=NCC2c3ccccc3Cc3ccccc3N12` (stereo unspecified) here?
Answer: inactive

Question: With `CC(C)=CCOc1ccc(/C=C/C(=O)c2ccc(OCC=C(C)C)cc2OCC(=O)O)cc1` as the compound, how does the Potency read?
Answer: 9.2 µM (active)

Question: For `O=C(Cc1ccccc1)Nc1nnc(CCSCCc2nnc(NC(=O)Cc3ccccc3)s2)s1`, which Potency is on record?
Answer: inactive

Question: For `CCc1cccc(N(C)C(N)=Nc2cccc3ccccc23)c1`, which Potency is on record?
Answer: 20.6 µM (active)

Question: With `CC(=O)NCC(=O)N1[C@@H]2CC[C@H]1c1ccc(Nc3ncc(C(F)(F)F)c(NC4CCC4)n3)cc12` as the compound, how does the Potency read?
Answer: 4.47 µM (active)

Question: With `Nc1n[n+]([O-])c2ccccc2[n+]1[O-]` as the compound, how does the Potency read?
Answer: 17.8 µM (active)

Question: Which Potency does the source give for `Cc1c(Cl)cccc1S(=O)(=O)Nc1nc(CCN2CCOCC2=O)cs1` here?
Answer: inactive

Question: With `OCCOc1ccc(/C(=C(/CCCl)c2ccccc2)c2ccccc2)cc1` as the compound, how does the Potency read?
Answer: 25.1 µM (active)

Question: For `C/C=C(/C(=C/C)c1ccc(OC(C)=O)cc1)c1ccc(OC(C)=O)cc1`, which Potency is on record?
Answer: 23.1 µM (active)

Question: For `CCOC(=O)N1CCC(Nc2ccc(Cl)cc2N)CC1`, which Potency is on record?
Answer: 16.4 µM (active)

Question: Which Potency does the source give for `CN(C(=O)CCCOc1ccc2[nH]c(=O)ccc2c1)C1CCCCC1` here?
Answer: inactive

Question: With `O=C(c1ccc(F)cc1)C1CCN(CCn2c(=S)[nH]c3ccccc3c2=O)CC1` as the compound, how does the Potency read?
Answer: inactive
